# Data published in paper PMC5540273 (PLoS ONE, 2017).
# How the values were obtained:
# Settings in all cases: concentration: 1 μM,replicates: in singlicate; n = 1
# [1] = test system: CDK8
# [2] = test system: CDK9
# [3] = test system: CDKL1
# [4] = test system: CDKL2
# [5] = test system: CDKL3
# [6] = test system: CDKL5
# [7] = test system: CHEK1
# [8] = test system: CHEK2
# [9] = test system: CIT
# [10] = test system: CLK1
# 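Note: KINOMEscan kinase panel screen.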
compound,measurement,setting,value
CC(=O)c1c(-c2ccncc2)[nH]c(-c2ccncc2)c1C [GW493036],%Inh,[1],0%
same,%Inh,[2],87%
same,%Inh,[3],0%
same,%Inh,[4],43%
same,%Inh,[5],16%
same,%Inh,[6],35%
same,%Inh,[7],83%
same,%Inh,[8],0%
same,%Inh,[9],100%
same,%Inh,[10],99.8%
FC(F)(F)c1cc(Br)cc(Nc2nccc(-c3cnn4ncccc34)n2)c1 [GW810578],%Inh,[1],2%
same,%Inh,[2],97.8%
same,%Inh,[3],47%
same,%Inh,[4],96.2%
same,%Inh,[5],97.4%
same,%Inh,[6],95.3%
same,%Inh,[7],0%
same,%Inh,[8],17%
same,%Inh,[9],6%
same,%Inh,[10],99.2%
Cn1ccc2ncnc(Oc3ccc(NC(=O)Nc4cncc(C(F)(F)F)c4)c(Cl)c3)c21,%Inh,[1],95%
same,%Inh,[2],0%
same,%Inh,[3],0%
same,%Inh,[4],0%
same,%Inh,[5],0%
same,%Inh,[6],0%
same,%Inh,[7],0%
same,%Inh,[8],9%
same,%Inh,[9],44%
same,%Inh,[10],0%
CS(=O)(=O)c1cccc(CNc2nc(Nc3ccc4c(c3)[C@@H]3C[C@@H]4CNC3=O)ncc2C(F)(F)F)c1,%Inh,[1],0%
same,%Inh,[2],27%
same,%Inh,[3],71%
same,%Inh,[4],80%
same,%Inh,[5],2%
same,%Inh,[6],0%
same,%Inh,[7],0%
same,%Inh,[8],17%
same,%Inh,[9],51%
same,%Inh,[10],81%
CC(C)S(=O)(=O)N1CCN(Cc2ccc3c(c2)nc(NC(=O)c2ccsc2)n3C[C@H](O)c2ccccc2)CC1 [GW635815],%Inh,[1],15%
same,%Inh,[2],0%
same,%Inh,[3],8%
same,%Inh,[4],6%
same,%Inh,[5],0%
same,%Inh,[6],0%
same,%Inh,[7],0%
same,%Inh,[8],32%
same,%Inh,[9],98.4%
same,%Inh,[10],98.5%
Cn1cc(-c2cccc3c(N)c(C(N)=O)nnc23)cn1,%Inh,[1],33%
same,%Inh,[2],0%
same,%Inh,[3],32%
same,%Inh,[4],12%
same,%Inh,[5],7%
same,%Inh,[6],0%
same,%Inh,[7],0%
same,%Inh,[8],0%
same,%Inh,[9],10%
same,%Inh,[10],74%
CN1CCN(CCNc2nc3cc(Oc4ccc(NC(=O)Nc5cc(C(F)(F)F)ccc5F)cc4)ccc3[nH]2)CC1.Cl.Cl [GW768504],%Inh,[1],55%
same,%Inh,[2],0%
same,%Inh,[3],3%
same,%Inh,[4],56%
same,%Inh,[5],43%
same,%Inh,[6],0%
same,%Inh,[7],0%
same,%Inh,[8],3%
same,%Inh,[9],67%
same,%Inh,[10],2%
Cn1ccc2ncnc(Oc3ccc(NC(=O)Nc4cnn(C(C)(C)C)c4)c(Cl)c3)c21,%Inh,[1],97.1%
same,%Inh,[2],0%
same,%Inh,[3],21%
same,%Inh,[4],10%
same,%Inh,[5],19%
same,%Inh,[6],26%
same,%Inh,[7],3%
same,%Inh,[8],0%
same,%Inh,[9],39%
same,%Inh,[10],0%
CC(=O)Nc1ccc(-c2cc3ncnc(SCC(=O)O)c3s2)cc1,%Inh,[1],0%
same,%Inh,[2],85%
same,%Inh,[3],16%
same,%Inh,[4],0%
same,%Inh,[5],26%
same,%Inh,[6],18%
same,%Inh,[7],1%
same,%Inh,[8],26%
same,%Inh,[9],0%
same,%Inh,[10],31%
C[C@@H]1CNc2c(sc3ccc4nc(-c5ccncc5)ccc4c23)C(=O)N1,%Inh,[1],7%
same,%Inh,[2],44%
same,%Inh,[3],11%
same,%Inh,[4],0%
same,%Inh,[5],5%
same,%Inh,[6],0%
same,%Inh,[7],0%
same,%Inh,[8],18%
same,%Inh,[9],22%
same,%Inh,[10],92.9%
CS(=O)c1ccc(-c2coc3ccc(-c4n[nH]c(=O)o4)cc23)cc1 (stereo not drawn),%Inh,[1],91.1%
same,%Inh,[2],0%
same,%Inh,[3],10%
same,%Inh,[4],0%
same,%Inh,[5],12%
same,%Inh,[6],0%
same,%Inh,[7],0%
same,%Inh,[8],42%
same,%Inh,[9],0%
same,%Inh,[10],20%
Nc1nccc(-c2ccc3c(N)n[nH]c3c2)n1 [GSK1034945],%Inh,[1],13%
same,%Inh,[2],2%
same,%Inh,[3],10%
same,%Inh,[4],18%
same,%Inh,[5],30%
same,%Inh,[6],0%
same,%Inh,[7],0%
same,%Inh,[8],58%
same,%Inh,[9],54%
same,%Inh,[10],98%
Cc1ccc2c(-c3ccnc(Nc4ccc(C(F)(F)F)cc4)n3)cnn2n1 [GW819776],%Inh,[1],36%
same,%Inh,[2],23%
same,%Inh,[3],39%
same,%Inh,[4],69%
same,%Inh,[5],77%
same,%Inh,[6],61%
same,%Inh,[7],0%
same,%Inh,[8],0%
same,%Inh,[9],19%
same,%Inh,[10],83%
CN(c1cccc(CNc2nc(Nc3ccc4c(c3)CC(=O)N4)ncc2C(F)(F)F)c1)S(C)(=O)=O,%Inh,[1],0%
same,%Inh,[2],6%
same,%Inh,[3],44%
same,%Inh,[4],55%
same,%Inh,[5],7%
same,%Inh,[6],0%
same,%Inh,[7],0%
same,%Inh,[8],0%
same,%Inh,[9],30%
same,%Inh,[10],63%
Cc1cccc2c(-c3ccncc3)c(-c3ccc(F)cc3)nn12.Cl [GW461487],%Inh,[1],25%
same,%Inh,[2],0%
same,%Inh,[3],12%
same,%Inh,[4],8%
same,%Inh,[5],0%
same,%Inh,[6],0%
same,%Inh,[7],0%
same,%Inh,[8],0%
same,%Inh,[9],90%
same,%Inh,[10],17%
